Here are results for ten compounds from PubChem BioAssay (EPA / NIEHS).

Results filed as inconclusive are left out. Activity calls are given as the source filed them. The calls were made as follows: active = hit-call score of the fitted dose curve at least 0.9, where 1 is the maximum; inconclusive = response in the unintended direction; inactive = score below 0.9.

Chain of human Serotonin, 5-Hydroxytryptamine Receptor 3 (5HT3), HTR3A (gene 3359) (P46098 whole entry, looked up): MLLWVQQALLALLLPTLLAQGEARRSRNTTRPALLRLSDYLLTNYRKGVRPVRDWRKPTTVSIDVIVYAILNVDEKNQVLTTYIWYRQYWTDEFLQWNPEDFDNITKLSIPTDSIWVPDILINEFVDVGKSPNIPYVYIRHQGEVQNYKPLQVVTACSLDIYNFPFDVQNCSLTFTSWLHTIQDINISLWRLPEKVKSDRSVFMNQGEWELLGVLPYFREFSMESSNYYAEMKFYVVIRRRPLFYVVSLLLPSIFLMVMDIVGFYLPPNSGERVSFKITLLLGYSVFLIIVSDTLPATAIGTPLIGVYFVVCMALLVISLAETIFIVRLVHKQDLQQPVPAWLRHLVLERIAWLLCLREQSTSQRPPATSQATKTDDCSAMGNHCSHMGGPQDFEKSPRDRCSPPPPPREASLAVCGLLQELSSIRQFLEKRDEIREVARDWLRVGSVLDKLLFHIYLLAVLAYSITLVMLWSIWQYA

The assay addresses human Serotonin, 5-Hydroxytryptamine Receptor 3 (5HT3), HTR3A (gene 3359) (UniProt P46098). In words: NVS_LGIC_h5HT3: NovaScreen (NVS) Ligand-Gated Ion Channel Assay for human Serotonin, 5-Hydroxytryptamine Receptor 3 (5HT3) (AID 2283325). The protocol:
NVS_LGIC_h5HT3 is a biochemical, single-readout assay that uses extracted gene-proteins from HEK293 in a cell-free assay. Measurements were taken 1 hour after chemical dosing in a 96-well plate.NVS_LGIC_h5HT3 is one of one assay component(s) measured or calculated from the NVS_LGIC_h5HT3 assay. It is designed to make measurements of radioligand binding, a form of binding reporter, as detected with scintillation counting signals by Filter-based radiodetection technology.Data from the assay component NVS_LGIC_h5HT3 was analyzed into 1 assay endpoint. This assay endpoint, NVS_LGIC_h5HT3, was analyzed in the positive analysis fitting direction relative to DMSO as the negative control and baseline of activity. Using a type of binding reporter, loss-of-signal activity can be used to understand changes in the binding as they relate to the gene HTR3A. Furthermore, this assay endpoint can be referred to as a primary readout, because the performed assay has only produced 1 assay endpoint. To generalize the intended target to other relatable targets, this assay endpoint is annotated to the ion channel intended target family, where the subfamily is ligand-gated ion channel.
Binding assays used specific radioligands (tritiated, iodinated) with non-radioactive competitive displacement ligands in agonist or antagonist protocols (as indicated) and various reference compounds and inhibitors to titrate specific binding to receptors and transporters. Most enzyme assays (CYPs, kinases, phosphatases, proteases, HDACs) used recombinant protein and specific substrates (fluorescence mostly, some colorimetric and radioactive) and inhibitors, followed by a biochemical separation of substrate and product. All assays for the biochemical HTS were initially run in duplicate at a single concentration (10 uM for CYP450 assays and 25 uM for all others). Assay-chemical combinations meeting a pre-defined threshold (e.g., 30% inhibition and other criteria defined below) were then run in singleton concentration-response format with maximum concentration of 20 uM for CYPs and 50 uM for all others. Each assay was run with positive and negative controls, and concurrent controls on every plate. The follow-up (secondary) screen tested active chemical-pairs in concentration series, as well as a few additional assays not tested in the primary screen, some selected negative inactives, and several cases re-run in the concentration series for confirmatory purposes.
As to `Cc1ccc(Cl)cc1`, the concentration at half-maximal activity (AC50) was 7.56 µM (active). Regarding `CCCCCCCCCCCC(=O)OC`, the call was inactive. Take `CNCc1cc(F)ccc1Oc1ccc(Cl)c(Cl)c1`: the compound was classed as inactive.

In the case of `COc1cc(S(=O)(=O)O)c(C)cc1N=Nc1c(O)ccc2cc(S(=O)(=O)O)ccc12`, the half-maximal activity concentration (AC50) was 32.8 µM (active). With `COc1cc(C=O)ccc1O`, the AC50 was 15 µM (active). With `NCC1(Cc2noc(=O)[nH]2)CCCCC1`, the result was inactive. `Oc1ccc2c(c1)OC[C@@H](N1CCC(O)(c3ccc(F)cc3)CC1)[C@H]2O`: the result was inactive.

For the compound `O=C(OCCCCCOC(=O)c1ccccc1)c1ccccc1`, the AC50 is 0.0428 µM (active). Consider `CCCCCCCCCCCCCCCC`, for which the compound was called inactive. Consider `CCOc1ccc2c(c1)C(C)=CC(C)(C)N2`, for which the compound was called inactive.

One may read the AC50 as the midpoint of the concentration-response curve, whichever way the signal moves.
